Active and inactive are the calls of the source. How the source made its calls: active means hit-call score of the fitted dose curve at least 0.9, where 1 is the maximum; inactive means score below 0.9.
Columns and labels:
[1] = ATG_CRE_CIS: Attagene CIS-FACTORIAL HepG2 Assay for human cAMP Responsive Element (CRE) binding protein 3 (AID 2282926); conditions: HepG2 CRE cis-reporter, Attagene multiplexed mRNA; actives raise or lower the signal
Procedure, shortened: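 Endogenous CRE-binding activity in HepG2 is reported through a cis-regulated transfected reporter. Following a day of exposure, mRNA levels are determined by reverse transcription PCR and fluorescent fragment analysis; fits run in both directions versus DMSO.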

[2] = biological target: CCAAT/enhancer-binding protein beta (Homo sapiens) (UniProt P17676); experiment: ATG_C_EBP_CIS: Attagene CIS-FACTORIAL HepG2 Assay for human CCAAT/Enhancer Binding Protein (C/EBP) beta (AID 2282927); conditions: HepG2 Attagene cis-factorial transcription factor reporter; actives raise or lower the signal
CCAAT/enhancer-binding protein beta (Homo sapiens), sequence (P17676 whole entry, looked up): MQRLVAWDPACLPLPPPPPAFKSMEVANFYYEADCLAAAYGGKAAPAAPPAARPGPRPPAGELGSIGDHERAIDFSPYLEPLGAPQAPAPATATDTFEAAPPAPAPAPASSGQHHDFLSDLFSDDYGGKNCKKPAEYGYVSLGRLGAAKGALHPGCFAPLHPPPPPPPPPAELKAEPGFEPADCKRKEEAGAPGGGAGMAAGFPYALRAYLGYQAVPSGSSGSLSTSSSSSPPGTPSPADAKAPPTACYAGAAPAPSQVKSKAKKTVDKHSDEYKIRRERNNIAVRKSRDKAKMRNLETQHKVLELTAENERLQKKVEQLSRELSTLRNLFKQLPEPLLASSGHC
Procedure, shortened: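 Changes in reporter mRNA, rather than exogenous chimeric receptor activity, reflect native C/EBP signalling in transfected HepG2 cells dosed for 24 h; transcripts are detected by RT-PCR and capillary electrophoresis.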

[3] = ATG_CMV_CIS: Attagene CIS-FACTORIAL HepG2 Assay for human CMV (Internal Marker) (AID 2282928); conditions: HepG2 CMV promoter reporter, transcription factor profiling; actives raise or lower the signal;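 further: endpoint acts as a background internal control marker rather than a target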
Procedure, shortened: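 Cell system: HepG2, transiently transfected multiple reporter units under cis promoters. Exposure: 24 h. Detection: RT-PCR, FAM labeling, HpaI digestion, capillary electrophoresis. Analysis: bidirectional, DMSO baseline.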

[4] = ATG_DR4_LXR_CIS: Attagene CIS-FACTORIAL HepG2 Assay for human Liver X Receptor (LXR), DR4 submotif (AID 2282929); conditions: HepG2 Attagene DR4 cis-reporter, mRNA transcription; actives raise or lower the signal
Procedure, shortened: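 After transient transfection with multiplexed cis-promoter reporter units, HepG2 cells received test chemicals for 24 h. Reporter mRNA induction, detected by fluorescence after RT-PCR and capillary electrophoresis, was scored relative to DMSO.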

[5] = biological target: Aryl hydrocarbon receptor (Homo sapiens) (UniProt P35869); experiment: ATG_Ahr_CIS: Attagene CIS-FACTORIAL HepG2 Assay for human Aryl Hydrocarbon Receptor (Ahr) (AID 2282930); conditions: HepG2 AhR cis-factorial reporter transcription; actives raise or lower the signal
Aryl hydrocarbon receptor (Homo sapiens), sequence (P35869 whole entry, looked up): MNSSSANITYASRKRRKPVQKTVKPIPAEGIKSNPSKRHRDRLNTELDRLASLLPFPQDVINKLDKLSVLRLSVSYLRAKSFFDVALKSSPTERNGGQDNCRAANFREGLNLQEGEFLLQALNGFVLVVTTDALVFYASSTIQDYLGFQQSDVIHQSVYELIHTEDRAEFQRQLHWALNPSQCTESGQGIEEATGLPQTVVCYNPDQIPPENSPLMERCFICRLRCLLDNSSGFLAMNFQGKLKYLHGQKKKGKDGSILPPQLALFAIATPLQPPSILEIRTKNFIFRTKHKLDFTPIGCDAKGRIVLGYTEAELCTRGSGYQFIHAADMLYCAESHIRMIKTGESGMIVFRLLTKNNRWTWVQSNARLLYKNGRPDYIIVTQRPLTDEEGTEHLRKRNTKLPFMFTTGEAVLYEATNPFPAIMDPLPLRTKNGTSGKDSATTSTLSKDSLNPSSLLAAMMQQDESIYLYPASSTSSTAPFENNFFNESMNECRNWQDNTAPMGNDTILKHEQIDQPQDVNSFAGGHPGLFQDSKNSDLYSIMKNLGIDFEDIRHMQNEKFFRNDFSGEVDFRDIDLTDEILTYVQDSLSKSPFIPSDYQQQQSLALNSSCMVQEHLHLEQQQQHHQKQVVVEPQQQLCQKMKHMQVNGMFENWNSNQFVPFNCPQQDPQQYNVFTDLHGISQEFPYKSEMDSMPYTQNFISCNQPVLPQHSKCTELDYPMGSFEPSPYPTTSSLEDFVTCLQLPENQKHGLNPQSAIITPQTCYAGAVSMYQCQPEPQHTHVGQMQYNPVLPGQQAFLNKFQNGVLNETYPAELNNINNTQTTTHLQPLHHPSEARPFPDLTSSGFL
Procedure, shortened: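 HepG2, transient MRTU (cis) transfection, 24 h exposure. RNA → cDNA → PCR → 6-FAM primer extension → HpaI 2 h 37 C → CE. Fit: bidirectional, DMSO baseline.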

[6] = ATG_AP_2_CIS: Attagene CIS-FACTORIAL HepG2 Assay for human Activator Protein 2 (AP-2) (AID 2282932); conditions: HepG2 AP-2 cis-reporter, Attagene transcription factor profiling; actives raise or lower the signal
Procedure, shortened: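 Step one: transient transfection of HepG2 with reporter transcription units. Step two: 24 h chemical exposure. Step three: RNA extraction, RT-PCR, labelled fragment analysis by capillary electrophoresis; DMSO serves as baseline.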

[7] = ATG_BRE_CIS: Attagene CIS-FACTORIAL HepG2 Assay for human Bone Morphogenetic Protein (BMP) Response Element (BRE) (AID 2282933); conditions: HepG2 BMP response element reporter, Attagene transcription factor profiling; actives raise or lower the signal
Procedure, shortened: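 Endogenous transcription factor activity read in transiently transfected HepG2 cells after 24 h chemical exposure. Bidirectional curve fitting against DMSO; readout is reporter transcript level by RT-PCR with capillary electrophoresis of labelled products.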

[8] = biological target: Retinoic acid receptor alpha (Homo sapiens) (UniProt P10276); experiment: ATG_DR5_RAR_CIS: Attagene CIS-FACTORIAL HepG2 Assay for human Retinoic Acid Receptor Alpha (RARE), DR5 submotif (AID 2282934); conditions: HepG2 Attagene cis-factorial RARE DR5 reporter, mRNA; actives raise or lower the signal;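 on AC50: reporter responds to endogenous RAR alpha beta and gamma in HepG2 not RARA alone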
Retinoic acid receptor alpha (Homo sapiens), sequence (P10276 whole entry, looked up): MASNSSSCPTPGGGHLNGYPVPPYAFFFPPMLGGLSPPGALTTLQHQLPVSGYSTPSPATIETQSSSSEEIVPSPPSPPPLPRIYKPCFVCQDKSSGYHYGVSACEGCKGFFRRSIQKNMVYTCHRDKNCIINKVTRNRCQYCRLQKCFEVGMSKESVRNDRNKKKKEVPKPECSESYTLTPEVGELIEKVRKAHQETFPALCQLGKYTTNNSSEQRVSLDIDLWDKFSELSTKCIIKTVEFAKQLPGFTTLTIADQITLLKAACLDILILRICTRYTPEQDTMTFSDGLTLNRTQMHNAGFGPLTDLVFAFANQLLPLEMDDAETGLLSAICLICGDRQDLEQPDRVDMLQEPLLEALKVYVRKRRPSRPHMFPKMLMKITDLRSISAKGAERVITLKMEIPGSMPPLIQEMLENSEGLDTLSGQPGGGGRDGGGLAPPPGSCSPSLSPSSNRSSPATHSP
Procedure, shortened: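 HepG2, transient cis-reporter transfection, 24 h exposure. mRNA readout: RT-PCR, FAM label, HpaI cut, capillary electrophoresis. DMSO baseline, gain/loss fitting.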

[9] = biological target: Transcription factor E2F1 (Homo sapiens) (UniProt Q01094); experiment: ATG_E2F_CIS: Attagene CIS-FACTORIAL HepG2 Assay for human E2F Transcription Factor 1 (AID 2282935); conditions: HepG2 Attagene cis-reporter, E2F reporter RNA transcripts; actives raise or lower the signal
Transcription factor E2F1 (Homo sapiens), sequence (Q01094 whole entry, looked up): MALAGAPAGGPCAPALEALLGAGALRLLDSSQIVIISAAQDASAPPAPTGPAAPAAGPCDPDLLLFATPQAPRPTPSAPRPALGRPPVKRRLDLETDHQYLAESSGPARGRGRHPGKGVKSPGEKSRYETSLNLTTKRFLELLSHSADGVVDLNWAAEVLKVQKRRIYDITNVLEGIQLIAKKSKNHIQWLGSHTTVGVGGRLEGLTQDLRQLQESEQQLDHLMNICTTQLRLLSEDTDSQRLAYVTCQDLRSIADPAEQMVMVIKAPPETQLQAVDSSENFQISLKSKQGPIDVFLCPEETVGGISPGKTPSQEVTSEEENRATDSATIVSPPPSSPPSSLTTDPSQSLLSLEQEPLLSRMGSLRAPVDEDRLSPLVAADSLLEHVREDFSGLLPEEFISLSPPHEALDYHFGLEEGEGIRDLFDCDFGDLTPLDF
Procedure, shortened: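 Total RNA from 24 h-treated, reporter-transfected HepG2 cells undergoes DNase I treatment, oligo(dT) reverse transcription, PCR and 6-FAM primer extension before capillary electrophoresis.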

[10] = ATG_E_Box_CIS: Attagene CIS-FACTORIAL HepG2 Assay for human Enhancer Box (E-box) (AID 2282936); conditions: HepG2 E-box cis-reporter transcription, actives raise or lower the signal
Procedure, shortened: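 DMSO served as negative control and baseline for bidirectional fitting. Human hepatoma HepG2 cells, transiently transfected with cis-reporter constructs, were dosed 24 h; reporter mRNA read by RT-PCR and capillary electrophoresis.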

[11] = ATG_M_61_CIS: Attagene CIS-FACTORIAL HepG2 Assay for M61 Transcription Factor (Internal Marker) (AID 2282937); conditions: HepG2 Attagene CIS-FACTORIAL M61 internal marker reporter; actives raise or lower the signal
Procedure, shortened: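 Using transiently transfected HepG2 liver cells, reporter transcript levels were assessed 24 h post-dosing by RT-PCR and capillary electrophoresis. Changes in either direction were fitted relative to DMSO controls.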

[12] = ATG_EGR_CIS: Attagene CIS-FACTORIAL HepG2 Assay for human Early Growth Response 1 (EGR1) (AID 2282938); conditions: HepG2 Attagene CIS-FACTORIAL EGR reporter mRNA; actives raise or lower the signal
Procedure, shortened: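 Fluorescent capillary-electrophoresis signal of reporter cDNA fragments serves as read-out. HepG2 cells bear transiently transfected cis-promoter reporter units and are exposed 24 h; gain- or loss-of-signal is fitted against DMSO.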

[13] = ATG_M_19_CIS: Attagene CIS-FACTORIAL HepG2 Assay for M19 Transcription Factor (Internal Marker) (AID 2282939); conditions: HepG2 Attagene CIS-FACTORIAL M19 internal marker reporter; actives raise or lower the signal
Procedure, shortened: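 Internal marker readout, fitted in both directions against DMSO, from HepG2 cells carrying transfected cis-element reporter constructs; RT-PCR and capillary electrophoresis of reporter mRNA after 24 h exposure.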

[14] = ATG_Ets_CIS: Attagene CIS-FACTORIAL HepG2 Assay for human Erythroblast Transformation Specific (ETS) (AID 2282941); conditions: HepG2 ETS cis-reporter transcription, actives raise or lower the signal
Procedure, shortened: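 After transient cis-reporter transfection, HepG2 cells receive test chemical for 24 h. Reporter mRNA levels, measured by RT-PCR and capillary electrophoresis fluorescence, are analysed bidirectionally relative to the DMSO baseline.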

[15] = ATG_FoxO_CIS: Attagene CIS-FACTORIAL HepG2 Assay for human Forkhead box O (FoxO) (AID 2282943); conditions: HepG2 Attagene cis-reporter, FoxO element, mRNA; actives raise or lower the signal
Procedure, shortened: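 Human hepatoma HepG2 cells carry transiently introduced reporter transcription units controlled by cis promoter elements. Chemical treatment lasted 24 h, and mRNA signal was compared with DMSO.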

[16] = ATG_GATA_CIS: Attagene CIS-FACTORIAL HepG2 Assay for human GATA Binding Protein (AID 2282944); conditions: HepG2 GATA cis-element reporter, Attagene multiplex mRNA; actives raise or lower the signal
Procedure, shortened: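 Reporter transcripts from a GATA cis-regulated unit, among multiplexed reporters in transfected HepG2 cells, were measured by RT-PCR with capillary electrophoresis after 24 h dosing. Induction or loss scored relative to DMSO.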

[17] = ATG_GLI_CIS: Attagene CIS-FACTORIAL HepG2 Assay for human Zinc Finger Protein GLI1 (AID 2282945); conditions: HepG2, Attagene cis-factorial reporter mRNA, GLI element; actives raise or lower the signal
Procedure, shortened: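 Bidirectional curve fits relative to DMSO, using reporter mRNA levels from RT-PCR plus capillary electrophoresis. Cells were HepG2 transiently carrying cis-regulated reporter constructs, harvested 24 h after dosing.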

[18] = ATG_AP_1_CIS: Attagene CIS-FACTORIAL HepG2 Assay for human Activator Protein 1 (AP-1) (AID 2282931); conditions: HepG2 Attagene cis-factorial AP-1 reporter mRNA; actives raise or lower the signal
Procedure, shortened: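 After 24 h incubation with test chemical, RNA from transfected HepG2 cells was reverse-transcribed, amplified, fluorescently labelled and digested before capillary electrophoresis. Reporters were driven by cis-regulatory promoters; activity fitted bidirectionally versus DMSO.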

[19] = biological target: Hepatocyte nuclear factor 3-beta (Homo sapiens) (UniProt Q9Y261); experiment: ATG_FoxA2_CIS: Attagene CIS-FACTORIAL HepG2 Assay for human Forkhead box A2 (FOXA2) (AID 2282942); conditions: HepG2 cis-reporter transcription factor activity, 24 h; actives raise or lower the signal
Hepatocyte nuclear factor 3-beta (Homo sapiens), sequence (Q9Y261 whole entry, looked up, the tested form may be a part): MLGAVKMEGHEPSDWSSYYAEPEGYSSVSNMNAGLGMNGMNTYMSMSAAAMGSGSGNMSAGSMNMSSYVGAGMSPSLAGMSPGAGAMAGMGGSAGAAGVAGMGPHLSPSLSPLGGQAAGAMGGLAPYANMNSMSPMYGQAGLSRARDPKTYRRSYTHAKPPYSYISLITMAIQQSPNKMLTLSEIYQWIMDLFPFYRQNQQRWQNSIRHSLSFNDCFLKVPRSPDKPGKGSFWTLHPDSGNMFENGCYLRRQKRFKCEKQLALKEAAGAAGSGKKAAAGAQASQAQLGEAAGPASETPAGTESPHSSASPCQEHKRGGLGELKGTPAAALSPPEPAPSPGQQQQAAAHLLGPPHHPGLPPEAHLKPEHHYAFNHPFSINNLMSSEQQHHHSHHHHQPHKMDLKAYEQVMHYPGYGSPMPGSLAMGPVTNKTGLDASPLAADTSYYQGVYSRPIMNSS
Procedure, shortened: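 Fluorescence signal of reporter cDNA fragments, separated by capillary electrophoresis, reflects endogenous transcription factor activity in transfected HepG2 after 24 h. Both increases and decreases fitted against DMSO.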

[20] = ATG_ERE_CIS: Attagene CIS-FACTORIAL HepG2 Assay for Estrogen Response Element (ERE) (AID 2282940); conditions: HepG2 ERE cis-reporter, Attagene RNA transcript; actives raise or lower the signal
Procedure, shortened: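 After 24 h compound treatment, RNA from transfected HepG2 cells was reverse-transcribed, reporter cDNA PCR-amplified, FAM-labelled, HpaI-cut and resolved by capillary electrophoresis. ERE-driven cis reporter transcripts reflect endogenous factors; gain or loss scored against DMSO.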

Measured: AC50

CCCCCCC(CO)CCCC (stereo unspecified)
active: [5] 25.6 µM
inactive: [1] | [2] | [3] | [4] | [6] | [7] | [8] | [9] | [10] | [11] | [12] | [13] | [14] | [15] | [16] | [17]

C=CC(=O)OCCC#N
inactive: [1] | [2] | [18] | [8] | [9] | [11] | [13] | [19]
active: [3] 100 µM | [4] 40.5 µM | [6] 21.6 µM | [7] 26.7 µM | [12] 82.6 µM | [14] 35.9 µM | [17] 145 µM

Cc1ncc([N+](=O)[O-])n1CCO
inactive: [1] | [2] | [3] | [4] | [5] | [7] | [8] | [9] | [11] | [12] | [13] | [20] | [14] | [19] | [15]

CC(=O)O[C@H]1C[C@@H]2CC[C@@]1(C)C2(C)C
inactive: [1] | [2] | [3] | [4] | [5] | [6] | [7] | [8] | [9] | [11] | [12] | [13] | [14] | [19] | [15] | [16] | [17]

CCCCC(CC)C(=O)OC(C)C (stereo unspecified)
inactive: [1] | [2] | [3] | [4] | [5] | [6] | [7] | [8] | [9] | [10] | [11] | [12] | [13] | [14] | [19] | [15] | [16] | [17]

Cc1cc(=O)oc2cc(N(C)C)ccc12
active: [1] 54.1 µM | [3] 46.7 µM
inactive: [2] | [4] | [18] | [6] | [7] | [8] | [9] | [10] | [11] | [12] | [13] | [14] | [19] | [15] | [16] | [17]

O=C(CS)OCCOC(=O)CS
active: [3] 72.7 µM | [4] 49.1 µM | [5] 24.9 µM | [6] 100 µM | [8] 27.5 µM | [10] 58.7 µM
inactive: [1] | [2] | [7] | [9] | [11] | [12] | [13] | [14] | [19] | [15] | [17]

CN(C)c1ccncc1
inactive: [1] | [2] | [3] | [4] | [18] | [6] | [7] | [8] | [9] | [10] | [11] | [12] | [13] | [20] | [14] | [15] | [16] | [17]

CC1=C(Br)C(=O)C(Br)=C/C1=C(/c1ccccc1S(=O)(=O)O)c1cc(Br)c(O)c(Br)c1C
inactive: [1] | [2] | [3] | [4] | [18] | [6] | [7] | [8] | [9] | [10] | [11] | [12] | [13] | [14] | [19] | [16] | [17]

O=C(O)CNc1ccccc1
inactive: [1] | [2] | [3] | [4] | [18] | [7] | [8] | [9] | [10] | [11] | [12] | [13] | [14] | [15] | [16] | [17]

CS(=O)(=O)OCCCCOS(C)(=O)=O
inactive: [1] | [2] | [3] | [4] | [18] | [6] | [7] | [8] | [9] | [10] | [11] | [12] | [13] | [20] | [14] | [15] | [16] | [17]

Cc1cccc(Nc2ccccc2)c1
inactive: [1] | [2] | [3] | [5] | [6] | [7] | [8] | [9] | [10] | [11] | [13] | [19] | [15] | [17]
active: [4] 67.5 µM | [12] 73.8 µM | [14] 154 µM

CC(=O)NCCO
inactive: [1] | [2] | [3] | [4] | [18] | [6] | [7] | [8] | [9] | [10] | [11] | [12] | [13] | [14] | [15] | [17]

CCCCCCCCc1ccc(S(=O)(=O)O)cc1
inactive: [2] | [3] | [18] | [6] | [7] | [8] | [12]
active: [1] 19.7 µM | [4] 42.1 µM | [9] 155 µM | [10] 159 µM | [11] 155 µM | [13] 157 µM | [14] 156 µM | [15] 159 µM | [16] 99.5 µM | [17] 168 µM
